Source: the supplement of paper PMC12494721
Where a name gives a salt, the structure may show the parent alone.

Columns and labels:
Conditions in all cases: incubation time: 27 h, anaerobic, 37 °C;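 for the amine columns active = adjusted P below 0.05 in both replicates with a change the same way and a mean fold change under 0.8 or over 1.25; inactive = the rest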
[1] = test system: Clostridium sporogenes DSM 1664; test: growth (OD595) fold change vs plate DMSO controls (fold change (ratio)); higher = more growth
Summary of the method: (§1)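 Anaerobic mGAM cultures in 96-well plates were grown for 27 h at 37 °C, and absorbance was then read at 595 nm. After blank and compound background correction with 20 µM compound solutions in water, a calibration factor of 5 gave OD. Growth is the fold change relative to the median of each plate's DMSO controls. Values are means of 2 biological replicates, with fold changes above 1.5 set to NA.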

Escherichia coli IAI1 [2] = test: as above
Summary of the method: as §1

[3] = test system: Klebsiella aerogenes DSM 30053; test: as above
Summary of the method: as §1

[4] = test system: Ruminococcus gnavus DSM 108212; test: as above
Summary of the method: as §1

[5] = test system: Klebsiella aerogenes DSM 30053; test: fold change of Histamine concentration vs plate DMSO controls (fold change (ratio)); higher = more amine produced, active = hit call of the paper (significant change in both replicates, either direction)
Summary of the method: (§2)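 Anaerobic mGAM cultures of four gut bacterial strains were grown at 37 °C for 27 h in 80 µL wells, starting at OD 0.1 before 1:1 dilution. Compounds were at 20 µM final (sweeteners 50 µM). Whole cultures were extracted with cold acetonitrile/methanol containing 0.1% formic acid and centrifuged. Amines were quantified by LC–triple-quadrupole MS (dynamic MRM) against external calibration curves and drift-corrected within batch. Each value is the fold change versus plate DMSO controls, averaged over 2 biological replicates.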

[6] = test system: Clostridium sporogenes DSM 1664; test: fold change of Tryptamine concentration vs plate DMSO controls (fold change (ratio)); higher = more amine produced, active = hit call of the paper (significant change in both replicates, either direction)
Summary of the method: as §2

[7] = test system: Ruminococcus gnavus DSM 108212; test: as above
Summary of the method: as §2

Escherichia coli IAI1 [8] = test: fold change of Putrescine concentration vs plate DMSO controls (fold change (ratio)); higher = more amine produced, active = hit call of the paper (significant change in both replicates, either direction)
Summary of the method: as §2

[9] = test system: Klebsiella aerogenes DSM 30053; test: as above
Summary of the method: as §2

Escherichia coli IAI1 [10] = test: fold change of Cadaverine concentration vs plate DMSO controls (fold change (ratio)); higher = more amine produced, active = hit call of the paper (significant change in both replicates, either direction)
Summary of the method: as §2

[11] = test system: Klebsiella aerogenes DSM 30053; test: as above
Summary of the method: as §2

[12] = test system: Ruminococcus gnavus DSM 108212; test: fold change of 2-Phenylethylamine concentration vs plate DMSO controls (fold change (ratio)); higher = more amine produced, active = hit call of the paper (significant change in both replicates, either direction)
Summary of the method: as §2

Row | SMILES | growth [1] | growth (Escherichia coli IAI1 [2]) | growth [3] | growth [4] | fold change of Histamine concentration [5] | fold change of Tryptamine concentration [6] | fold change of Tryptamine concentration [7] | fold change of Putrescine concentration (Escherichia coli IAI1 [8]) | fold change of Putrescine concentration [9] | fold change of Cadaverine concentration (Escherichia coli IAI1 [10]) | fold change of Cadaverine concentration [11] | fold change of 2-Phenylethylamine concentration [12]
1 | COCCCOc1ccnc(C[S+]([O-])c2nc3ccccc3[nH]2)c1C (stereo not drawn) [Rabeprazole sodium salt] (20 µM) | 1.24 | 0.993 | 1.03 | 1.26 | 0.965 (inactive) | 1.09 (inactive) | 1.15 (inactive) | 0.886 (inactive) | 0.95 (inactive) | 0.955 (inactive) | 1.03 (inactive) | 1.23 (inactive)
2 | COCCOC(=O)C1=C(C)NC(C)=C(C(=O)OC/C=C/c2ccccc2)C1c1cccc([N+](=O)[O-])c1 (stereo not drawn) [Cilnidipine] (20 µM) | 1.19 | 0.996 | 1.16 | 0.973 | 0.989 (inactive) | 0.918 (inactive) | 0.945 (inactive) | 1 (inactive) | 1.01 (inactive) | 0.982 (inactive) | 1.03 (inactive) | 0.905 (inactive)
3 | C[C@]12CC[C@@H]3c4ccc(O)cc4CC[C@H]3[C@@H]1CC[C@@H]2O [Estradiol-17 beta] (20 µM) | 1.22 | 1.01 | 1.14 | 1.17 | 1.03 (inactive) | 0.984 (inactive) | 1.04 (inactive) | 0.989 (inactive) | 1 (inactive) | 1 (inactive) | 1 (inactive) | 1.04 (inactive)
4 | CNC(C)CCC=C(C)C (stereo not drawn) [Isometheptene mucate] (20 µM) | 0.966 | 0.977 | 1.01 | 1.24 | 1.09 (inactive) | 0.944 (inactive) | 1.01 (inactive) | 0.979 (inactive) | 1.04 (inactive) | 1.01 (inactive) | 1.02 (inactive) | 0.954 (inactive)
5 | COc1cc(/C=C/C(=O)N2CCN(CC(=O)N3CCCC3)CC2)cc(OC)c1OC [Cinepazide maleate] (20 µM) | 1.13 | 1.06 | 1.02 | 1.02 | 1.03 (inactive) | 1.07 (inactive) | 1.1 (inactive) | 1.01 (inactive) | 0.911 (inactive) | 0.933 (inactive) | 1.06 (inactive) | 1.14 (inactive)
6 | CN[C@@H]1[C@H](O)[C@H](NC)[C@H]2O[C@@]3(O)C(=O)C[C@@H](C)O[C@H]3O[C@@H]2[C@H]1O [Spectinomycin dihydrochloride] (20 µM) | 1.04 | 0.864 | 0.93 | 0.692 | 0.762 (inactive) | 0.992 (inactive) | 0.991 (inactive) | 0.796 (inactive) | 1.08 (inactive) | 0.95 (inactive) | 1.02 (inactive) | 0.991 (inactive)
7 | OC(CCN1CCCC1)(c1ccccc1)C1CCCCC1 (stereo not drawn) [Procyclidine hydrochloride] (20 µM) | 0.903 | 1.05 | 1.02 | 0.966 | 0.947 (inactive) | 0.959 (inactive) | 0.894 (inactive) | 1.13 (inactive) | 1.08 (inactive) | 0.831 (inactive) | 1.04 (inactive) | 0.912 (inactive)
8 | c1ccc2cc3c(ccc4ccccc43)cc2c1 [Benz[a]anthracene] (20 µM) | 1.13 | 0.981 | 1.02 | 0.97 | 1.07 (inactive) | 1.17 (inactive) | 1.12 (inactive) | 1.02 (inactive) | 0.901 (inactive) | 0.963 (inactive) | 1.17 (inactive) | 1.3 (inactive)
9 | CC(=O)N[C@@H](CC(=O)O)C(=O)N[C@@H](CCC(=O)O)C(=O)O [Spaglumic acid] (20 µM) | 1.09 | 0.992 | 1.03 | 1.18 | 1.03 (inactive) | 1.02 (inactive) | 0.995 (inactive) | 0.939 (inactive) | 0.993 (inactive) | 0.988 (inactive) | 0.988 (inactive) | 1.02 (inactive)
10 | O=c1oc2ccccc2c(O)c1Cc1c(O)c2ccccc2oc1=O [Dicumarol] (20 µM) | 0.886 | 0.961 | 1.04 | 0.883 | 1 (inactive) | 0.989 (inactive) | 0.949 (inactive) | 0.993 (inactive) | 1 (inactive) | 1.01 (inactive) | 1.01 (inactive) | 1.02 (inactive)
11 | CC[N+](C)(C)Cc1ccccc1Br [Bretylium tosylate] (20 µM) | 1.03 | 1.02 | 1.06 | 0.996 | 0.853 (inactive) | 0.973 (inactive) | 1.03 (inactive) | 1 (inactive) | 0.998 (inactive) | 0.937 (inactive) | 1.02 (inactive) | 1.05 (inactive)
12 | Nc1ccc(/N=N/c2ccccc2)c(N)n1 [Phenazopyridine hydrochloride] (20 µM) | 1.12 | 0.985 | 0.982 | 1.06 | 0.998 (inactive) | 0.991 (inactive) | 1.02 (inactive) | 0.969 (inactive) | 0.986 (inactive) | 1.02 (inactive) | 0.994 (inactive) | 0.969 (inactive)
13 | Nc1ccc(S(N)(=O)=O)cc1 [Sulfanilamide] (20 µM) | 0.877 | 1.03 | 0.987 | 1.15 | 0.919 (inactive) | 1.12 (inactive) | 1.11 (inactive) | 0.908 (inactive) | 0.951 (inactive) | 0.919 (inactive) | 1.03 (inactive) | 1.15 (inactive)
14 | CN1CCC(=C2c3ccccc3C=Cc3ccccc32)CC1 [Cyproheptadine hydrochloride] (20 µM) | 0.683 | 1.01 | 0.98 | 1.15 | 1.03 (inactive) | 1.18 (inactive) | 0.98 (inactive) | 0.969 (inactive) | 0.996 (inactive) | 0.973 (inactive) | 0.999 (inactive) | 1 (inactive)
15 | CO/N=C(\C(=O)N[C@@H]1C(=O)N2C(C(=O)[O-])=C(C[n+]3cccc4c3CCC4)CS[C@H]12)c1csc(N)n1 [Cefpirome sulfate] (20 µM) | 0.00168 | 0.00447 | 0.0713 | 0.108 | 0.122 (active) | 0.0112 (active) | 0.0828 (active) | 0.213 (active) | 0.347 (active) | 0.645 (inactive) | 1.09 (inactive) | 0.0627 (active)
16 | OC[C@@H](O)[C@H](O)[C@@H](O)CO [Xylitol] (50 µM) | 1 | 1.05 | 1.11 | 1.12 | 1.08 (inactive) | 1.06 (inactive) | 1.06 (inactive) | 1.03 (inactive) | 1.19 (inactive) | 0.916 (inactive) | 1.02 (inactive) | 1.08 (inactive)
17 | NCCCC[C@H](N[C@@H](CCc1ccccc1)C(=O)O)C(=O)N1CCC[C@H]1C(=O)O [Lisinopril] (20 µM) | 1.04 | 1.03 | 1.14 | 0.922 | 0.911 (inactive) | 0.958 (inactive) | 0.981 (inactive) | 0.998 (inactive) | 0.988 (inactive) | 1.04 (inactive) | 1.02 (inactive) | 0.943 (inactive)
18 | Cc1cccc(CN2CCN(C(c3ccccc3)c3ccc(Cl)cc3)CC2)c1 (stereo not drawn) [Meclozine dihydrochloride] (20 µM) | 0.897 | 0.963 | 1.01 | 0.705 | 0.964 (inactive) | 1.04 (inactive) | 0.826 (inactive) | 1 (inactive) | 0.989 (inactive) | 0.971 (inactive) | 1.01 (inactive) | 0.93 (inactive)
19 | CCn1cc(C(=O)O)c(=O)c2cc(F)c(N3CCNCC3)nc21 [Enoxacin] (20 µM) | 0.0582 | 0.0418 | 0.246 | 1.01 | 0.228 (active) | 0.0679 (active) | 0.892 (inactive) | 0.878 (inactive) | 1.19 (inactive) | 0.269 (active) | 0.961 (inactive) | 0.905 (inactive)
20 | CC1(C)OC(=O)NC1=O [Dimethadione] (20 µM) | 0.999 | 0.98 | 0.949 | 1.02 | 0.952 (inactive) | 1.03 (inactive) | 0.747 (inactive) | 1.02 (inactive) | 1 (inactive) | 1.01 (inactive) | 0.992 (inactive) | 0.853 (inactive)
21 | CCCc1cc(=O)[nH]c(=S)[nH]1 [Propylthiouracil] (20 µM) | 0.934 | 1.06 | 0.995 | 1.05 | 0.972 (inactive) | 1.03 (inactive) | 1.04 (inactive) | 1.05 (inactive) | 1.01 (inactive) | 0.974 (inactive) | 0.995 (inactive) | 1.03 (inactive)
22 | CC(C)[C@H](N)C(=O)OCCOCn1cnc2c(=O)nc(N)[nH]c21 [Valacyclovir hydrochloride] (20 µM) | 1.06 | 0.958 | 0.98 | 0.538 | 1.09 (inactive) | 0.989 (inactive) | 1.02 (inactive) | 0.954 (inactive) | 1.03 (inactive) | 0.987 (inactive) | 0.999 (inactive) | 0.997 (inactive)
23 | Nc1ccc(S(=O)(=O)NC(=O)c2ccccc2)cc1 [Sulfabenzamide] (20 µM) | 1.18 | 1.07 | 1.05 | 1.1 | 0.998 (inactive) | 1.07 (inactive) | 1.04 (inactive) | 0.947 (inactive) | 0.991 (inactive) | 0.967 (inactive) | 1.01 (inactive) | 1.09 (inactive)
24 | C[C@H](N[C@@H](CCc1ccccc1)C(=O)O)C(=O)N1CCC[C@H]1C(=O)O [Enalaprilat dihydrate] (20 µM) | 0.89 | 0.971 | 0.996 | 1.16 | 1.04 (inactive) | 0.967 (inactive) | 1.04 (inactive) | 1 (inactive) | 1.01 (inactive) | 1.08 (inactive) | 0.991 (inactive) | 1.04 (inactive)
